Our source for the cytotoxicity call values is the antibiotic and cytotoxicity screens of Wong et al. (2023).

In all, about 39,000 compounds went through this assay and about 3,300 (8.5%) were called active. The entries come from a sample that favours actives as a whole.

The experiment has as its system HepG2. As to the kind of experiment: cytotoxicity call (relative viability < 0.9). The settings on record: 10 µM.
In the case of `C[C@H]1CN([C@@H](C)CO)S(=O)(=O)c2ccc(Br)cc2O[C@@H]1CN(C)C(=O)Nc1ccc2c(c1)OCO2`, the cytotoxicity call is “inactive”.
As to `C[C@H](CO)N1C[C@H](C)[C@@H](CN(C)C(=O)Nc2ccc(C(F)(F)F)cc2)OCCCC[C@H](C)Oc2ccc(NS(=O)(=O)c3ccccc3)cc2C1=O`, the cytotoxicity call is “inactive”.
For the compound `C[C@H]1CN([C@@H](C)CO)C(=O)Cc2cc(NC(=O)Nc3cccc4ccccc34)ccc2O[C@@H]1CN(C)CC1CCCCC1`, the cytotoxicity call was “active”.
Under `COc1ccc(NC(=O)Nc2cccc3c2O[C@@H](CN(C)Cc2ccc(-c4ccccc4)cc2)[C@H](C)CN([C@@H](C)CO)C3=O)cc1` stands “inactive”; under `C[C@@H]1CN([C@@H](C)CO)C(=O)c2cccc(NS(=O)(=O)c3cn(C)cn3)c2O[C@@H]1CN(C)Cc1ccncc1`, “inactive”; under `C[C@H]1CN([C@@H](C)CO)C(=O)c2cccc(NC(=O)c3ccc(-c4nccs4)cc3)c2O[C@@H]1CN(C)C(=O)Nc1ccc(F)cc1`, “inactive”.
With `CO[C@H]1CN(C)C(=O)c2ccc(NS(C)(=O)=O)cc2OC[C@@H](C)N(C(=O)C2CCCCC2)C[C@@H]1C`, the cytotoxicity call was “inactive”.
With `O=C(C[C@@H]1CC[C@@H]2[C@H](COC[C@H](O)CN2CC2CCOCC2)O1)N1CCOCC1`, the cytotoxicity call was “inactive”.
Consider `C[C@@H]1CN([C@@H](C)CO)C(=O)c2cccc(NC(=O)Nc3ccc(C(F)(F)F)cc3)c2O[C@@H]1CN(C)Cc1ccc2c(c1)OCO2`, for which the cytotoxicity call was “active”.
The entry for `OC[C@H]1CC[C@@H]2O[C@H](CCc3ccc(C#Cc4ccccc4)cc3)[C@H](n3cc(-c4ccccc4)nn3)C[C@@H]2O1` is “inactive”; for `Cc1noc(C)c1NC(=O)Nc1ccc2c(c1)C(=O)N([C@H](C)CO)C[C@@H](C)[C@@H](CN(C)Cc1ccc(C(F)(F)F)cc1)OCCCC[C@@H](C)O2` it is “inactive”; for `COc1ccc(NC(=O)N(C)C[C@@H]2OCCCC[C@H](C)Oc3ccc(NS(=O)(=O)c4ccccc4)cc3C(=O)N([C@H](C)CO)C[C@H]2C)cc1` it is “inactive”.
Under `CCOC(=O)N1CCC(O)CC1` stands “inactive”.
Under `C[C@H]1CN([C@@H](C)CO)C(=O)c2cc(NS(=O)(=O)c3ccc(F)cc3)ccc2O[C@@H]1CN(C)Cc1ccc(Oc2ccccc2)cc1` stands “inactive”; under `CCCCCN1CC=C[C@@]23O[C@@H]4C=CCOC(=O)[C@@H]4[C@H]2C(=O)N(CCCO)[C@@H]3C1=O`, “inactive”.
Consider `C[C@H]1CN([C@@H](C)CO)C(=O)c2cc(NC(=O)Cc3cn(C)c4ccccc34)ccc2O[C@@H]1CN(C)Cc1ccc(-c2ccccc2)cc1`, for which the cytotoxicity call was “active”.
The entry for `C[C@H](CO)N1C[C@H](C)[C@H](CN(C)Cc2ccc(Cl)c(Cl)c2)Oc2ccc(NC(=O)Nc3ccc(F)cc3)cc2CC1=O` is “active”; for `COc1ccc(S(=O)(=O)N2C[C@@H](O)COC[C@H]3O[C@@H](CC(=O)N[C@@H]4CCN(Cc5ccccc5)C4)CC[C@@H]32)cc1` it is “inactive”.
The entry for `C=CCC[C@H](Cc1ccc(F)cc1)C(=O)OC[C@H](Cc1c[nH]c2ccccc12)NC(=O)[C@H](CC=C)CC(=O)N(CCO)Cc1ccccc1` is “inactive”; for `CN1CCC(=C2c3ccccc3CCc3sccc32)CC1.O=C(O)CC(O)C(=O)O` it is “inactive”; for `O=C(C[C@H]1C[C@H]2c3cc(NC(=O)Cc4ccncc4)ccc3O[C@H]2[C@H](CO)O1)NCc1cccc(F)c1` it is “inactive”.
Under `C[C@@H]1CCCCO[C@H](CN(C)Cc2ccc(Cl)c(Cl)c2)[C@@H](C)CN([C@H](C)CO)C(=O)c2cc(NC(=O)c3ccccc3)ccc2O1` stands “inactive”.
On to `Cc1cc(C)c(N(Cc2ccccc2)S(=O)(=O)c2ccc(OCCNC(=O)c3cc4ccccc4o3)cc2)c(C(=O)NO)c1`, for which the cytotoxicity call was “active”.
The entry for `O=C(C[C@@H]1CC[C@H]2[C@@H](COC[C@@H](O)CN2C(=O)Nc2ccc3c(c2)OCO3)O1)N1CCN(c2ccccc2)CC1` is “inactive”; for `COC(=O)CNC(=O)/C=C/c1ccc(OC)cc1` it is “inactive”; for `COc1ccc(S(=O)(=O)Nc2ccc3c(c2)CC(=O)N([C@@H](C)CO)C[C@@H](C)[C@@H](CN(C)S(=O)(=O)c2ccccc2)O3)cc1` it is “inactive”.
For `Cc1ccc(S(=O)(=O)N(C)C[C@@H]2Oc3ccc(NC(=O)Nc4ccc(C(F)(F)F)cc4)cc3CC(=O)N([C@@H](C)CO)C[C@H]2C)cc1`, the cytotoxicity call is “active”.
The entry for `Cc1noc(C)c1S(=O)(=O)Nc1ccc2c(c1)C(=O)N([C@H](C)CO)C[C@H](C)[C@H](CN(C)Cc1ccc3c(c1)OCO3)O2` is “inactive”; for `COc1ccc(CN(C)C[C@H]2OCCCC[C@H](C)Oc3ccc(NS(=O)(=O)c4ccc(C)cc4)cc3C(=O)N([C@@H](C)CO)C[C@H]2C)cc1` it is “inactive”.
Take `COc1ccc(S(=O)(=O)Nc2cccc3c2O[C@@H](CN(C)Cc2ccc(Oc4ccccc4)cc2)[C@@H](C)CN([C@@H](C)CO)C3=O)cc1`: the cytotoxicity call was “inactive”.
Under `C[C@H]1CN([C@@H](C)CO)C(=O)c2cccc(NC(=O)c3ccncc3)c2O[C@H]1CN(C)Cc1ccc(-c2ccccc2)cc1` stands “inactive”; under `C[C@@H]1CN([C@H](C)CO)C(=O)c2cc(NC(=O)Nc3ccc(F)cc3)ccc2O[C@@H](C)CCCCO[C@H]1CN(C)C(=O)NC1CCCCC1`, “inactive”; under `C[C@H]1CN([C@@H](C)CO)C(=O)Cc2cc(NC(=O)Nc3ccc(C(F)(F)F)cc3)ccc2O[C@@H]1CN(C)Cc1ccc(Oc2ccccc2)cc1`, “inactive”.
Take `CCN(CC)C(=S)SSC(=S)N(CC)CC`: the cytotoxicity call is “active”.
Under `C[C@H](CO)N1C[C@H](C)[C@@H](CN(C)Cc2ccc(C(=O)O)cc2)OCCCC[C@H](C)Oc2ccc(NC(=O)Nc3cccc4ccccc34)cc2C1=O` stands “inactive”.
As for `C[C@@H]1CN([C@@H](C)CO)C(=O)c2cccc(NS(=O)(=O)c3cn(C)cn3)c2O[C@H]1CN(C)C(=O)NC1CCCCC1`, the cytotoxicity call is “inactive”.
The entry for `CO[C@@H]1CN(C)C(=O)c2ccc(NC(=O)C3CC3)cc2OC[C@H](C)N(C(=O)Cc2ccccn2)C[C@@H]1C` is “inactive”; for `CSc1nc(-c2ccccc2)cc(-c2cccs2)c1C#N` it is “inactive”.
In the case of `C[C@H]1CN([C@@H](C)CO)C(=O)c2cc(NC(=O)Cn3cnnn3)ccc2O[C@@H]1CN(C)S(=O)(=O)c1ccc(Cl)cc1`, the cytotoxicity call is “inactive”.
With `CC(C)(O)c1ccccc1CCC(SCC1(CC(=O)[O-])CC1)c1cccc(C=Cc2ccc3ccc(Cl)cc3n2)c1.[Na+]` (stereo not given), the cytotoxicity call was “inactive”.
Turning to `COc1ccc(COC[C@]23NC(=O)N(C(=O)c4ccccc4)[C@H](c4ccccc4O2)[C@H]3CO[Si](C)(C)C(C)(C)C)cc1`, the cytotoxicity call was “inactive”.
Take `Cc1ccc(S(=O)(=O)N(C)C[C@H]2Oc3ccc(NC(=O)NC(C)C)cc3CC(=O)N([C@@H](C)CO)C[C@@H]2C)cc1`: the cytotoxicity call was “inactive”.
Under `C[C@H](CO)N1C[C@H](C)[C@@H](CN(C)C(=O)Nc2cccc3ccccc23)Oc2ccc(NS(=O)(=O)c3ccc(Cl)cc3)cc2CC1=O` stands “inactive”; under `CN(C)Cc1nc2c([nH]1)c(=O)[nH]c(=O)n2C`, “active”.
Under `C[C@@H]1CN([C@H](C)CO)C(=O)c2cc(NC(=O)Cc3ccccc3)ccc2O[C@@H](C)CCCCO[C@H]1CN(C)S(=O)(=O)c1cccs1` stands “inactive”.
As for `CC(C)NC(=O)Nc1ccc2c(c1)CC(=O)N([C@@H](C)CO)C[C@H](C)[C@@H](CN(C)Cc1ccc(Oc3ccccc3)cc1)O2`, the cytotoxicity call was “inactive”.
Turning to `C[C@H](CO)N1C[C@H](C)[C@@H](CN(C)C(=O)Nc2ccc3c(c2)OCO3)OCCCC[C@H](C)Oc2ccc(NC(=O)CCC(F)(F)F)cc2C1=O`, the cytotoxicity call is “inactive”.
Under `C[C@H](CO)N1C[C@H](C)[C@@H](CN(C)S(=O)(=O)c2cn(C)cn2)Oc2ccc(NS(=O)(=O)c3ccc(F)cc3)cc2C1=O` stands “inactive”; under `C[C@@H]1CN([C@H](C)CO)C(=O)Cc2cc(NC(=O)Nc3ccc(C(F)(F)F)cc3)ccc2O[C@@H]1CN(C)Cc1ccc(Cl)c(Cl)c1`, “active”; under `CCOC(=O)[C@H](CCc1ccccc1)N[C@@H](C)C(=O)N1C(=O)N(C)C[C@H]1C(=O)O`, “inactive”.
Turning to `COc1ccc(S(=O)(=O)Nc2ccc3c(c2)C(=O)N(C)C[C@@H](OC)[C@H](C)CN(C(=O)NC(C)C)[C@H](C)CO3)cc1`, the cytotoxicity call was “inactive”.
The entry for `COc1ccc(NC(=O)Nc2cccc3c2O[C@H](CN(C)Cc2ccc(Oc4ccccc4)cc2)[C@@H](C)CN([C@H](C)CO)C3=O)cc1` is “inactive”; for `C[C@@H]1CN([C@@H](C)CO)C(=O)Cc2cc(N(C)C)ccc2O[C@H]1CN(C)S(=O)(=O)c1ccc(Cl)cc1` it is “inactive”.
For `NS(=O)(=O)c1ccc(CCn2ccn(CC(=O)NCCC3=CCCCC3)c(=O)c2=O)cc1`, the cytotoxicity call is “inactive”.
The entry for `C[C@@H]1CCCCO[C@H](CN(C)Cc2ccc(C(=O)O)cc2)[C@@H](C)CN([C@@H](C)CO)C(=O)c2cc(NC(=O)Nc3cccc4ccccc34)ccc2O1` is “inactive”.
The entry for `C[C@@H]1CN([C@@H](C)CO)C(=O)c2cc(NC(=O)Nc3ccc(F)cc3)ccc2O[C@@H](C)CCCCO[C@H]1CN(C)S(=O)(=O)c1cccs1` is “active”; for `C[C@H]1CN([C@@H](C)CO)C(=O)c2cc(NC(=O)Cc3ccccc3)ccc2O[C@H]1CN(C)Cc1ccc(Oc2ccccc2)cc1` it is “inactive”.
Consider `CN(C)CCCN1c2ccccc2Sc2ccc(Cl)cc21.Cl`, for which the cytotoxicity call was “active”.
Under `C[C@@H]1CN([C@H](C)CO)C(=O)c2cc(C3=CCCC3)cnc2O[C@H]1CN(C)C(=O)Nc1ccc(C(F)(F)F)cc1` stands “inactive”.
Consider `C[C@@H]1CCCCO[C@H](CN(C)C(=O)C2CCCCC2)[C@H](C)CN([C@@H](C)CO)C(=O)c2cc(NC(=O)Cc3ccccc3)ccc2O1`, for which the cytotoxicity call is “inactive”.
On to `COc1c2occc2c(OC)c2c(=O)cc(C)oc12`, for which the cytotoxicity call is “active”.
The entry for `CCc1c(C)[nH]c2ncnn2c1=O` is “inactive”.
Under `COc1cccc(NC(=O)N(C)C[C@@H]2Oc3ncc(C#Cc4cccnc4)cc3C(=O)N([C@H](C)CO)C[C@@H]2C)c1` stands “inactive”; under `COc1ccc(C#Cc2cnc3c(c2)C(=O)N([C@H](C)CO)C[C@H](C)[C@H](CN(C)S(=O)(=O)c2ccc(C)cc2)O3)cc1OC`, “inactive”; under `C[C@@H]1CN([C@@H](C)CO)C(=O)CCCn2nncc2CO[C@H]1CN(C)C(=O)Nc1ccccc1C(F)(F)F`, “inactive”.
The entry for `CN(CC(=O)NC1CCCC1)S(=O)(=O)c1ccc2c(c1)c(=O)n(C)c(=O)n2C` is “inactive”.
On to `C[C@H]1CN([C@@H](C)CO)C(=O)c2cc(NC(=O)CCCCCC(=O)Nc3ccccc3N)ccc2O[C@@H]1CN(C)Cc1ccccc1`, for which the cytotoxicity call is “active”.
The entry for `CN1CCN(C(=O)C[C@H]2CC[C@@H]3[C@H](COC[C@H](O)CN3Cc3ccc4c(c3)OCO4)O2)CC1` is “inactive”; for `Cc1ccc(S(=O)(=O)N[C@@H](Cc2ccccc2)C(=O)NCCCn2cc(CCC(=O)NO)nn2)cc1` it is “inactive”; for `Cc1cc(=O)[nH][nH]1` it is “inactive”.
